Screening data from PubChem.
The list is not random: actives were taken first. Their share in the collection is about 3%.
MITF act – activators of MITF-driven TRPM1 promoter reporter, primary screen, cell-based, SK-MEL-5, luciferase, single point; SK-MEL-5 TRPM1-promoter luciferase, 24 h; % of positive control, neutral wells = 0; activation, % at 12.5 µM; 300,000 tested, 0.75% active;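 active = mean activation of at least 80% with every replicate also reaching 80%; inconclusive = mean reaches 80% but some replicate falls short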
esBAF inh – Bmi1 luciferase reporter increase in mESCs, primary screen, esBAF inhibitor project, mouse ES cells, Bmi1 luciferase knock-in, single point | 350,000 tested, 2% active | reporter increase, % at 12.5 µM | 24 h; 100% = twice the neutral-well signal; in the data active = activation above about 40%; inconclusive = no clear call, values can overlap the other calls;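 also: a rise in the Bmi1 reporter signal indicates esBAF inhibition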
Wnt act – Wnt/beta-catenin pathway activators, primary screen, cell-based, plate reader, single point; Wnt/beta-catenin reporter cell assay, activator; activation, % at 9.35 µM; 300,000 tested, 1.2% active; in the data active = activation above about 30%, passing the limit was not always enough; inconclusive = no clear call, values can overlap the other calls
Statin myotox sup – suppressors of statin myotoxicity in C2C12 myotubes, primary screen, cell-based, single point, plate reader; rescue of ATP level, % at 7.49 µM; AID 602340, 2012; C2C12 myotubes + simvastatin, ATP luminescence, 48 h; scaled: DMSO 0, geranylgeraniol control 100; 330,000 tested, 0.78% active;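 active = mean ATP rescue above about 67%, or every replicate alone reaching that limit, limit read from the data, passing the limit was not always enough; inconclusive = no clear call, values can overlap the other calls; inactive = mean under the limit and some replicate under it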;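 also: myotubes were challenged with 10 µM simvastatin during compound exposure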
A number is an active result; 0 = inactive; ? = inconclusive; - = no result shown.

SMILES | MITF act | esBAF inh | Wnt act | Statin myotox sup
O=S(=O)(Cc1nc2ccccc2s1)c1ccccc1 | 0 | 57 | 0 | 0
COc1cccc(C(=O)N/N=C(\C)CC(=O)Nc2ccc(N(C)C)cc2)c1 | 0 | 0 | 0 | 0
O=C(Nc1ccccc1)c1ccc(-c2ccc([N+](=O)[O-])cc2)o1 | 0 | 0 | 0 | 0
C[C@@H]1CN([C@H](C)CO)C(=O)c2cccc(NS(=O)(=O)c3cccs3)c2O[C@H]1CN(C)C(=O)Nc1ccc(C(F)(F)F)cc1 | - | 0 | - | 73.5
O=C1C(Cl)=C(Nc2ccccc2O)C(=O)N1CCc1ccccc1 | 0 | 62 | 0 | 0
O=C(Nc1nccs1)c1ccc(CSc2ccccc2)o1 | ? | 0 | 38 | 0
C[C@H](CO)N1C[C@H](C)[C@H](CN(C)C(=O)C2CCCCC2)Oc2cc(C#C[C@@H](C)O)ccc2S1(=O)=O | - | 0 | - | 0
C[C@@H]1CN([C@@H](C)CO)C(=O)c2cc(C#Cc3ccc(F)cc3)cnc2O[C@@H]1CN(C)C | - | 0 | - | 0
O=C(Nc1cccc2[nH]ncc12)c1ccc(F)cc1 | 96.2 | 0 | 0 | 0
O=C(Nc1ccccn1)Nc1cccs1 | 0 | 55 | - | 0
O=C(O)CC1=C(O)C(=O)N(c2ccccc2)C1c1ccccc1 (centres undefined) | 0 | 0 | 0 | -
COC(=O)c1ccccc1NC(=O)c1ccc2nccnc2c1 | 0 | 0 | 0 | 0
Cn1ccc2cc(NC(=O)Nc3cccnc3)ccc21 | 0 | 56 | 0 | 0
COc1cccc(/C=C2\N=C3CCCCCN3C2=O)c1 | 0 | 0 | 36 | 0
COc1ccc2oc(C(=O)OCC(=O)N3CCCCC3C)c(C)c2c1 (centres undefined) | 0 | 0 | 0 | 0
O=C(Nc1ccc(Br)cc1F)c1ccc2nsnc2c1 | 129 | ? | 0 | 0
CCCNC(=O)C[C@@H]1C[C@H]2c3cc(N(C)C)ccc3O[C@H]2[C@@H](CO)O1 | - | 0 | - | 0
Cc1cc(C(=O)Nc2cccc3c2O[C@H](CN(C)C(=O)NC(C)C)[C@@H](C)CN([C@H](C)CO)C3=O)n(C)n1 | - | 0 | - | 0
COC(=O)CCC(=O)c1oc2ccc(OC)cc2c1N | 109 | 0 | - | 0
CCOC(=O)c1sc(=NC(=O)c2ccc(Cl)s2)n(C)c1C | 0 | - | 0 | -
O=C(O)c1ccccc1C(=O)Nc1ccc(-n2ccc(C(F)(F)F)n2)cc1 | 0 | - | 0 | -
C[C@H](CO)N1C[C@H](C)[C@@H](CN(C)Cc2ccc3c(c2)OCO3)OCCCC[C@H](C)Oc2ccc(NS(=O)(=O)c3ccc(Cl)cc3)cc2C1=O | - | 0 | - | -
COc1cccc(C(=O)Nc2ccc3c(c2)OC[C@@H](C)N(CCc2ccccc2)C[C@H](C)[C@H](OC)CN(C)C3=O)c1 | - | 0 | - | 0
CCC(=O)N(C)C[C@@H]1Oc2cc(C#CCN(C)C)ccc2S(=O)(=O)N([C@@H](C)CO)C[C@@H]1C | - | 0 | - | 0
CCOc1ccc(OCCCCN(C)C)cc1 | 0 | 0 | - | 90.1
SMILES | MITF act | esBAF inh | Wnt act | Statin myotox sup
CSc1nsc(SCC(=O)Nc2ccc(OC(C)=O)cc2)n1 | 89 | - | 41 | -
COc1cccc(NC(=O)c2nnn(CCc3ccccc3)c2N)c1 | 0 | 78 | 0 | 0
CCN1CCCC1Cn1cnc2c([nH]c3ccc(Cl)cc32)c1=O (centres undefined) | - | 0 | 0 | 99
O=C(CSc1ncccn1)c1ccccc1Br | 0 | 41 | - | 0
O=C(C[C@@H]1CC[C@H](NC(=O)Nc2ccc3c(c2)OCO3)[C@@H](CO)O1)NCc1ccc(Cl)cc1 | - | 0 | - | 0
COc1cccc(C2Nc3ccccc3C(=O)N2c2ccc(F)cc2)c1O (centres undefined) | 101 | ? | 0 | 0
N#C/C(=C/c1cccs1)c1ccccn1 | ? | - | 44 | -
Cc1ccc(N(CC(=O)NCCc2ccccc2)C(=O)c2csnn2)cc1 | 0 | 0 | 0 | 0
Cc1cc(OCc2nc3ccccc3s2)ccc1N | - | 0 | 41 | 0
Cc1noc(C)c1NC(=O)Nc1cccc2c1O[C@H](CN(C)Cc1ccc3c(c1)OCO3)[C@H](C)CN([C@@H](C)CO)C2=O | - | 0 | - | 0
N#C/C(=C\c1ccc([N+](=O)[O-])cc1)c1ccccn1 | 0 | - | 39 | -
CCCNC(=O)N(C)C[C@@H]1Oc2cc(-c3ccc(C)cc3)ccc2S(=O)(=O)N([C@@H](C)CO)C[C@@H]1C | - | 0 | - | 0
Brc1ccccc1-c1nc2c3ccccc3ncn2n1 | 0 | 49 | 39 | 0
C[C@@H]1CCCCO[C@@H](CN(C)CC2CC2)[C@@H](C)CN([C@H](C)CO)C(=O)c2cc(NS(=O)(=O)c3ccccc3)ccc2O1 | - | 0 | - | -
